High-throughput results (PubChem)
uPA generation: blocks generation of uPA at the cell surface; cell surface uPA generation assay, qHTS; Potency, µM (series often up to 38.3 µM), for the others: at the highest dose activity change, negative = inhibition, hits mostly inhibitors; hit rate 0.31% among 330,000; AID 540303; active = well fitted inhibition curve with a large enough effect; inconclusive = small, poorly fitted or top-dose-only effect; inactive = no such curve, though single readings can be large or run the other way; tested in mouse RAW 264.7 cells; note: % is set by controls: 0 for no effect and ±100 for the full control effect; nearly all actives have a fitted effect of over 55% in size
SMN2 splice enh: SMN2 splice variant enhancement; HEK293 SMN2-luciferase splicing reporter, luminescence, 30-36 h; Potency, µM (highest dose often 46.1 µM), without a hit: top-dose activity change, positive = activation, usual class: activators; hit rate 2.8% among 210,000; AID 1458; note: % of control where 0% means no effect; nearly all actives have a fitted effect of over 55% in size
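HEK293 cells carry an SMN2 […]–luciferase reporter in which exon 7 inclusion puts luciferase in frame. Cells were plated 10-12 h before compound addition, then incubated 30-36 h at 37C. ONE-Glo luminescence was read; sodium butyrate at 4.5 mM final served as control.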
FLuc modulator: inhibits or activates purified firefly luciferase, miR-21 counter-screen; purified FLuc, Km substrates, luminescence inhibition; Potency, µM (top dose mostly 57.5 µM), for the others: top-dose activity change, negative = inhibition, usual class: inhibitors; hit rate 6.9% among 360,000;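 note: plate controls were vehicle for no effect and reference inhibitor for full effect; nearly all actives have a fitted effect of over 55% in size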
Target sequence (P08659 whole entry, looked up): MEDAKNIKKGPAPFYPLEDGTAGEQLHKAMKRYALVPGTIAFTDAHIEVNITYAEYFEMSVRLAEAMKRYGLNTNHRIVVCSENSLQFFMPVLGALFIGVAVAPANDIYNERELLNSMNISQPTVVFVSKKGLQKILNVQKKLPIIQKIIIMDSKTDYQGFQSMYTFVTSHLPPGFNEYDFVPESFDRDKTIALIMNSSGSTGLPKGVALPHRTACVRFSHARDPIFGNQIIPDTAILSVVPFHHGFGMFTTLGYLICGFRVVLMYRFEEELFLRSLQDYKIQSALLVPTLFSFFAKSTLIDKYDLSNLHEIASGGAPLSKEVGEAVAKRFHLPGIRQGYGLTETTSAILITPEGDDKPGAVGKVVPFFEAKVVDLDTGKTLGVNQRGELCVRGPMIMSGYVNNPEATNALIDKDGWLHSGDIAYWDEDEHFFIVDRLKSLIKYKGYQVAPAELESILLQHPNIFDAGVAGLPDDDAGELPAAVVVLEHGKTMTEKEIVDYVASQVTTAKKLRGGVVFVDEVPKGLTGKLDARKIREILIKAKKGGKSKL
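Biochemical qHTS of compounds, final roughly 60 µM downward over six points, against 10 nM purified firefly luciferase using Km concentrations of substrates (10 uM D-luciferin, 10 uM ATP) in Tris acetate pH 7.5 buffer; luminescence output.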
NPC1 prom act: activators of NPC1 promoter. Huh7 NPC1 promoter luciferase reporter, 24 h. hit rate 2.4% among 320,000. Potency, µM (top dose mostly 9.22 µM), without a hit: top-dose activation, hits mostly activators; note: % of control where 0% means no effect; nearly all actives have a fitted effect of over 60% in size
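Luminescence read-out of NPC1 promoter-driven luciferase in stably transfected Huh7 cells; compounds delivered in DMSO and left 24 h at 37C, 5% CO2, qHTS titration format.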
Rab9 promoter act: Rab9 promoter activation. Huh7 Rab9 promoter-luciferase reporter, luminescence, 24 h. Potency, µM (titrated, usually from 9.22 µM), inactives show at the highest dose activation, negative = inhibition, usual class: activators. hit rate 2.8% among 320,000; note: % of control where 0% means no effect; nearly all actives have a fitted effect of over 60% in size
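Huh7 cells stably carrying Rab9 promoter–luciferase reporter, plated 1500 cells/well, compound added after 2 h and incubated 24 h at 37 °C; luciferase luminescence then read after 10 min with detection reagent.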
ELG1 genotox: genotoxicity induction in ELG1-luciferase HEK293T cells; HEK293T ELG1-luciferase reporter, luminescence, 16 h; Potency, µM (series often up to 46 µM), for inactives: at the top dose activity change, positive = activation, most hits filed as activators; hit rate 1.3% among 330,000; note: % of control where 0% means no effect; nearly all actives have a fitted effect of over 60% in size
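ELG1-luciferase HEK293T cells, 2,000/well; compound pinned in; 16 hr, 37 °C, 5% CO2; ONE-Glo, 30 min RT; luminescence on CCD imager.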
* marks the source's active call; other numbers are inactive results; ? = inconclusive; . = not tested or not shown; [ ] = another dose, or the depositor's remark. An excerpt weighted towards active compounds, which were near 7.3% of everything screened. Unless noted, calls come from the whole dose curve; as a rule, active = well fitted curve in the direction sought with a large enough effect; inconclusive = small, poorly fitted or top-dose-only effect, or another doubt; inactive = no such curve, though single readings can be large; an effect the other way counts as inactive or inconclusive. Potency is the fitted concentration of half-maximal effect.

SMILES | uPA generation | SMN2 splice enh | FLuc modulator | NPC1 prom act | Rab9 promoter act | ELG1 genotox
N/C(=N\OC(=O)c1ccccc1F)c1ccc([N+](=O)[O-])cc1 | 2.2% | . | ? | ? | ? | ?
Cc1cccc(OCC(=O)Nc2nc3ccc([N+](=O)[O-])cc3s2)c1 | 4.5% | -17.9% | -8.4% | -3.3% | -6.3% | -3.1%
COc1ccc(-c2nc(NC(=O)CSc3nnc4ccccn34)ns2)cc1 | 5.8% | 18.2% | 12µM* | 29.9% | 2.2% | -6.4%
CN(C)S(=O)(=O)c1cccc(C(=O)N=C2N=C3C=CC(Cl)=CN3Cc3ccccc32)c1 | -1.5% | . | 16.9µM* | 2.51µM* | 3.55µM* | ?
O=C(/C=C/c1ccco1)Nc1cccc(NC(=O)/C=C/c2ccco2)n1 | -1.3% | ? | 1.69µM* | ? | 3.16µM* | -3.5%
CC(=O)Cc1nsc(NC(=O)c2ccc(-c3ccccc3Cl)o2)n1 | -2.2% | 11.2µM* | 10.7µM* | 4.4% | 8.3% | ?
O=C(CN1C(=O)C2(SCC(=O)N2c2ccccc2)c2ccccc21)NCc1ccccc1 (centres undefined) | . | . | 2.3% | . | . | .
COc1ccc(-c2nc3cnc(N(C)C)nc3n(CCc3ccccc3)c2=O)cc1 | . | 9.2% | . | . | . | .
O=C(Cc1nc2ccccc2[nH]1)c1ccc(Cl)cc1 | -5.8% | . | 6.01µM* | 2.51µM* | 2.51µM* | 16.0%
CC(Cc1ccco1)NC(=O)c1ccc(C(F)(F)F)cc1 (centres undefined) | -1.9% | . | 6.75µM* | 0.708µM* | 1µM* | 8.2µM*
CCc1c(C)sc2c1CCN(C(=O)Nc1ccc(F)c(Cl)c1)C2c1ccc(F)cc1 (centres undefined) | . | . | 1.3% | . | . | .
Cc1ccc(SCc2cc(=O)n3ccsc3n2)c(C)c1 | . | 12.6µM* | 15.1µM* | ? | 3.16µM* | ?
Cc1ccc(OCC(=O)Nc2ccccc2C(=O)OCc2cc(=O)n3nc(C4CC4)sc3n2)cc1 | . | . | 2.7% | . | . | .
Fc1ccc(-n2[nH]nnc2=S)cc1N1CCCC1 | 1.6% | 0.7% | 23.9µM* | 15.6% | 15.4% | 13.0%
Cc1ccccc1NC(=O)CCCNC(=O)c1ccc(Cl)cc1 | -0.3% | . | 1.8% | 0.8% | -0.2% | -0.2%
FCCCOc1ccc(-c2ccnc(-c3ccccc3)n2)cc1 | 5.5% | -8.3% | 12µM* | 10.6% | 19.9% | -1.4%
Cc1ccc(NC(=O)CSc2nnc(COc3ccc(Cl)cc3)o2)cc1 | . | . | -10.1% | . | . | .
COc1ccc(C(=O)CSc2ccccc2C(=O)O)cc1 | -12.2% | 11.2µM* | 9.53µM* | 2.24µM* | ? | 18.6%
CCC(C)c1ccc(NC(=O)Nc2cnccn2)cc1 (centres undefined) | ? | . | 6.75µM* | -6.4% | ? | ?
CCOC(=O)c1cccc(NC(=O)/C=C/c2ccc3c(c2)OCO3)c1 | -8.0% | ? | 1.9µM* | 0.316µM* | 0.316µM* | ?
CC1CCN(c2nnc(-n3cccc3CNc3cccc(F)c3)s2)CC1 | . | . | -18.4% | . | . | .
CCOc1ccc(CNC(=O)c2cc3c(s2)-c2ccccc2OC3)cc1 | . | -14.6% | 3.3% | . | . | .
O=C(Nc1cccc2ccccc12)c1ccc(F)cc1 | 3.5% | . | ? | 0.5% | 22.2% | -0.2%[9.26 µM]
N#Cc1cccc(NC(=O)N2CC3(CCN(C(=O)c4ccco4)CC3)C2)c1 | . | 2.6% | . | . | . | .
O=C(NCC(c1cccnc1)N1CCc2ccccc21)c1ccc(Cl)cc1 (centres undefined) | . | . | -5.6% | . | . | .
SMILES | uPA generation | SMN2 splice enh | FLuc modulator | NPC1 prom act | Rab9 promoter act | ELG1 genotox
Cc1nc(-c2ccc(C)c(N3CCN(C(=O)Nc4ccccc4C(F)(F)F)CC3)c2)no1 | . | . | 3.3% | . | . | .
CC(C)c1nn2c(=O)cc(COC(=O)C3CCCCC3)nc2s1 | . | . | 23.9µM* | . | . | .
CCN1C(=O)[C@H]2[C@@H](c3ccc(-c4ccc(C(C)=O)cc4)cc3)N[C@@](C)(C(=O)OC)[C@H]2C1=O | 10.7% | . | . | . | . | 3.3%
O=C(N/N=C/c1cccc(OC(=O)N2CCOCC2)c1)c1cccs1 | -6.5% | 4.7% | 9.53µM* | 17.5% | 19.0% | 3.2%
Cc1ccccc1OCc1nc2ccccc2[nH]1 | -3.2% | . | 4.78µM* | ? | 1.78µM* | ?
COCc1nnc(NC(=O)c2cccc(NC(=O)C(C)C)c2)s1 | 3.7% | . | -14.2% | 15.2% | 4.5% | 10.4%
Cc1ccsc1/C=C1/C(=O)NN(c2ccccc2)C1=O | 1.6% | -3.7% | 9.53µM* | ? | -3.9% | -7.4%
C=C(C)C(=O)OCC(O)COc1ccc(C(C)(C)c2ccc(OCC(O)COC(=O)C(=C)C)cc2)cc1 (centres undefined) | 13.6% | . | -2.7% | -3.3% | -1.2% | ?
COc1ccc(NC(=O)CSc2nnc(NC(=O)Nc3ccc(OC)cc3)s2)cc1 | . | . | 0.379µM* | . | . | .
CCOc1ccc2c(c1)c(=O)c(C(=O)c1ccccc1)cn2Cc1ccccc1F | . | 2.8% | -7.9% | . | . | .
CCCCC(=O)NC(c1cccc([N+](=O)[O-])c1)c1ccc2cccnc2c1O (centres undefined) | 5.01µM* | . | . | . | . | .
O=C(Nc1cccc2cccnc12)c1ccc(F)cc1 | . | . | 15.1µM* | . | . | .
O=C(/C=C/c1ccccc1)N1CCC(Cc2ccccc2)CC1 | -2.6% | . | 15.1µM* | 23.5% | 29.6% | 10.8%
O=C(Nc1ccccc1C(=O)NCC1CCCO1)c1ccccc1 (centres undefined) | 0.0% | 3.8% | -12.3% | -3.9% | -6.7% | -0.1%
CSc1ccccc1NC(=O)Nc1cccc(Cl)c1Cl | . | 12.4% | 1.6% | 0.1% | 1.1% | 2.0%
CCCCN(C)C(=O)C1CCC(Cn2c(=O)[nH]c3ccsc3c2=O)CC1 (centres undefined) | . | . | -2.2% | . | . | .
COc1ccc2[nH]c(C(=O)Nc3ccc(C)c(F)c3)cc2c1 | -9.2% | . | ? | ? | ? | -5.7%
COc1cccc(NC(=O)CN(C)C(=O)CNC(=O)c2ccc(Oc3ccccc3)cc2)c1 | 0.4% | . | 6.01µM* | 27.4% | ? | 5.6%
COc1cc(/C=N/NC(=O)c2cc(C3CC3)[nH]n2)cc(OC)c1OC | 1.9% | . | ? | 2.3% | -4.7% | -0.9%
CCc1ccc(NC(=O)Cn2c(=O)n(-c3ccc(Cl)c(Cl)c3)c(=O)c3c(C)c(C)sc32)cc1 | . | -0.5% | 1.3% | . | . | .
Fc1cccc(-n2ncc3c2ncn2nc(Cc4ccccc4)nc32)c1 | . | -0.7% | -4.4% | . | . | .
CN(C)c1ccc(C(=O)/C=C/c2ccc(Br)cc2)cc1 | 8.1% | 7.0% | 1.69µM* | 25.1% | 26.9% | 12.8%
O=S(=O)(Nc1nc2c(s1)CCCC2)c1ccc(F)cc1 | . | -24.8% | ? | 1.2% | 0.7% | ?
COc1ccc2oc(C(=O)Nc3cccc(S(=O)(=O)N4CCOCC4)c3)c(C)c2c1 | -6.9% | . | 6.01µM* | 1.8% | 0.9% | -5.5%
